Screens as filed in PubChem.
Only some compounds are listed: those with a hit (about 1.8% of all), similar ones and a draw of the others.
CtBP-E1A inh – qHTS Assay for Inhibitors of the CtBP/E1A Interaction. AlphaScreen GST-E1A/His-CtBP binding, 1536-well; stronger effect = lower value. activity change, % (test concentration not listed). hit rate 0.49% among 340,000. AID 651724, 2012
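In 5 uL wells, 23 nL compound meets equimolar GST-E1A and His-CtBP (5X stock 125 nM each) for 2 h, 37 °C. Beads (5X, 50 ug/mL) then 1 h, 37 °C, dark.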
Akt phos inh – HTS Assay for Inhibitors of Akt Phophorylation: Primary Screen | Neuro2A IGF-stimulated pAkt S473 HTRF, 20 min; stronger effect = lower value | hit rate 0.32% among 360,000 | activity change, % for hits at 50 µM; in the data active means activity change below about -80%; inconclusive means mostly about -51% to -80%
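Neuro2A cells in DMEM with 0.5% FBS, overnight at 37 deg C, given compound at single 50 µM final, then IGF (6 nM final) for 20 min at 37 deg C. Lysed; phospho-Akt Ser473 by HTRF after 24 h, 665/615 ratio.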
PI4K2A inh – qHTS for small molecular inhibitors of PI4K2A. purified PI4K2A, ADP-Glo luminescence, 1 h; stronger effect = lower value. activity change, negative = inhibition, % at 76.9 µM. hit rate 0.13% among 420,000; in the data active means activity change below about -50%; inconclusive means mostly about -30% to -49%;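 further: -100% = wells without enzyme as full effect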
Target sequence (Q9BTU6 whole entry, looked up): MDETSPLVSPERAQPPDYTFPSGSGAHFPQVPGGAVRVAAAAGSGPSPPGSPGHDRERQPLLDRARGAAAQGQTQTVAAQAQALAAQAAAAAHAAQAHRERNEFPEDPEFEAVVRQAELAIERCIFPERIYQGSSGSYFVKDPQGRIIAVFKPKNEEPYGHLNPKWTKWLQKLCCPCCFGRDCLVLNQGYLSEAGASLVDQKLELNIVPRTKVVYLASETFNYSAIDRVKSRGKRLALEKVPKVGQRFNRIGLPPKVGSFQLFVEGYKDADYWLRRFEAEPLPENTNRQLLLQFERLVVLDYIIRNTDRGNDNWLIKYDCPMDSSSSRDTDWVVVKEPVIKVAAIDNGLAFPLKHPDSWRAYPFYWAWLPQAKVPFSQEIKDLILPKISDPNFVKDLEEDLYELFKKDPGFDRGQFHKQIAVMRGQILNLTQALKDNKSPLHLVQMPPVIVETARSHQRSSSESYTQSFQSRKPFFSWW
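ADP-Glo luminescence measured ADP generated by PI4K2A enzyme (4 ug/mL before mixing) with 1.2 mM PI substrate (pre-mix) and 300 microM ATP (pre-mix). Tris pH7.5 buffer with MgCl2, Triton X-100; 1 h reaction at ambient temperature.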
PI5P4K alpha inh – qHTS for Inhibitors of phosphatidylinositol 5-phosphate 4-kinase (PI5P4K) | PI5P4Kalpha enzyme, ADP-Glo luminescence, 60 min; stronger effect = lower value | Phosphatidylinositol 5-phosphate 4-kinase type-2 alpha (Homo sapiens), P48426 | AID 652105, 2013 | hit rate 1.2% among 330,000 | max response, %; active means max response of -50% or lower; inconclusive means between -30% and -50%; inactive means -30% or higher; further: value at the top dose of about 77 µM
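Enzyme plus substrate dispensed, test compounds pinned in, then ATP (5 microM final) added. After 60 min at RT, ADP-Glo reagent 1 for 45 min and reagent 2 for 30 min preceded luminescence imaging.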
Six1-Eya2 blk – qHTS Assay for Inhibitors of the Six1/Eya2 Interaction; Homeobox protein SIX1 (Homo sapiens) + Protein phosphatase EYA2 (Homo sapiens), …; AlphaScreen GST-Six1/His-Eya2 binding, biochemical; stronger effect = lower value; activity change, % (test concentration not listed); hit rate 0.56% among 360,000
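Six1/Eya2 binding was read as AlphaScreen signal after compounds were pinned into GST-Six1 plus His-tagged Eya2 (5X stock 250/500 nM) in pH 8.0 Tris/NaCl/TCEP buffer, beads added, then incubated 1 h, 37 C, dark.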
* = called active by the depositor; i = inactive; ? = inconclusive; nt = no result shown. Unless noted, no stated cut-off is given here; in the data, active means activity change below about -65%; inconclusive means mostly about -30% to -63%; inactive means weaker than that. Unless noted, on the % scale 0 is the no-effect control and ±100 the full control effect.

SMILES	CtBP-E1A inh	Akt phos inh	PI4K2A inh	PI5P4K alpha inh	Six1-Eya2 blk
C/C(=N\NC(=O)c1cc(-c2cccs2)nc2ccccc12)c1ccccn1	-86*	i	5	1	-82*
O=C(NC(=S)Nc1ccccn1)c1cccc([N+](=O)[O-])c1	-74*	i	1	-2	?
N#CC1=C(Nc2ccccc2Cl)SC(c2ccncc2)NC1=O (stereo unspecified)	1	i	-1	?	-4
COc1cc(/C=C2/SC(=S)N(c3c(C)n(C)n(-c4ccccc4)c3=O)C2=O)ccc1O	-19	i	-6	-9	-19
CCOc1ccc(CN2CCN(Cc3cccc4c3OCO4)CC2CCO)cc1 (stereo unspecified)	-2	i	2	0	0
O=C1c2cc(O)cc(O)c2C(=O)c2c1cc(O)c([C@@H](CO)CCO)c2O	?	i	-6	-51*	?
COC(=O)/C=C/C(=O)Nc1ccc(O)c(Cl)c1	1	i	2	-59*	-3
O=C(NNc1cc(Br)c(O)c(Br)c1)c1ccccc1	-15	i	-9	-91*	-3
CCN1CCN(CCNC(=O)c2ccc3c(c2)N(Cc2ccc(F)cc2)C(=O)/C(=C/c2ccccc2)S3)CC1	-11	i	0	-20	-9
CCOC(=O)NN1C(=O)c2ccccc2NC1C (stereo unspecified)	-11	i	-4	1	9
COc1ccc(O)c(/C=N/NC(=O)c2ccc(N3CCCC3=O)cc2)c1	-71*	i	-5	3	?
O=C(Nc1nncs1)C(Sc1ccccc1)c1ccccc1 (stereo unspecified)	0	i	3	-3	0
COc1ccccc1N1CCN(CC(=O)c2c(C)[nH]c3ccccc23)CC1	12	i	4	nt	-4
O=C(CSc1nnc(-c2ccco2)o1)c1ccc[nH]1	-5	i	?	-86*	4
O=Nc1c(O)[nH]c2ccc(F)cc12	-5	i	5	-16	-13
COc1ccccc1NC(=S)NN=C(C)c1ccccn1	-81*	i	-13	5	-72*
CCOc1cc(/C=N/Nc2cc(C)nc(-n3nc(C)cc3C)n2)ccc1O	?	i	7	7	-20
NC(=S)NN=Cc1nccc2c(N)cccc12	-88*	i	-11	-22	-93*
Cc1ccc(-c2nc(CS(=O)(=O)CC(=O)NCc3cccc(F)c3)c(C)o2)cc1	2	i	-5	11	-2
Cc1cc(NC(=O)C(C)C)ncc1NC(=O)c1cccc(F)c1	5	i	10	-8	0
Cc1ccc(C(=O)NCCSC(C)(C)C)cc1	4	i	-59*	3	-3
COc1ccccc1CNC(=O)c1cc(S(=O)(=O)N2CCCC(C)C2)cn1C (stereo unspecified)	nt	nt	1	nt	nt
CCCS(=O)(=O)N1CC(=O)N(c2ccc(Cl)cc2)C(C)(C(=O)NC2CCCC2)C1 (stereo unspecified)	nt	nt	-2	nt	nt
O=c1c(C(c2ccc(O)cc2)c2c(O)nc3n(c2=O)CCCS3)c(O)nc2n1CCCS2	-2	i	?	?	-3
CNC(=O)CSc1nc2nn(-c3ccccc3)c(=O)c-2c2n1CCCCC2	4	i	1	nt	5
SMILES	CtBP-E1A inh	Akt phos inh	PI4K2A inh	PI5P4K alpha inh	Six1-Eya2 blk
CSc1n[nH]c(=O)n1-c1cccc(Cl)c1	5	i	-3	-6	4
Cc1ccc(C)c(NC(=S)Nc2cccc3cnccc23)c1	-6	i	-55*	-2	-7
COc1ccc(C(=O)ON=C(C)c2nccs2)cc1	2	i	-66*	?	8
CSc1snnc1-c1ccccc1	10	i	8	1	-3
c1ccc(C2=NCCCO2)cc1	3	i	5	-1	-2
O=C1NC(=S)/C(=C\c2ccc(-c3ccccc3Cl)o2)S1	4	i	-5	-69*	-29
O=S(=O)(c1ccc(NC(=S)N/N=C/c2ccc(O)c(O)c2)cc1)N1CCOCC1	-27	i	-1	-23	-13
O=C(NCc1ccccc1)c1cccc(N2CCCS2(=O)=O)c1	nt	nt	0	nt	nt
O=C(Nc1ccccc1C(=O)O)c1cncc(Br)c1	0	nt	-5	?	-3
COc1c(Br)cc(Br)cc1/C=N/NC(=O)c1cccnc1	-2	i	0	-10	-8
COc1ccc(S(=O)(=O)N2CCCC2CNC(=O)C(=O)Nc2ccc(C)cc2)cc1 (stereo unspecified)	-19	i	-3	3	-14
CCOc1cc(C2CC(=O)N3CN(C4CCCCC4)CSC3=C2C#N)ccc1O (stereo unspecified)	-6	i	-9	-60*	6
NS(=O)(=O)c1ccc(-c2ccc(/C=C3\NC(=S)NC3=O)o2)cc1	-11	i	-4	-66*	-11
CCN(CC)c1ccc(/C=N/O)cc1	-13	i	3	-2	2
O=C(O)c1cccc(N2C(=O)/C(=C/c3ccc(SCc4ccc(Cl)cc4)o3)SC2=S)c1	-4	i	-13	-73*	?
COc1ccc2[nH]c3c(=O)n(Cc4ccc(C(=O)N5CCC(C(N)=O)CC5)cc4)c(=S)[nH]c3c2c1	nt	i	-1	-59*	?
COc1ccc(/C=N/Nc2cc(C)nc(-n3nc(C)cc3C)n2)c(OC)c1	-73*	i	3	-9	-76*
CCOC(=O)c1c(C)nc2sc3c(=O)n(-c4ccc(OC)cc4)cnc3c2c1-c1ccc(OC)cc1	-2	-111%*	4	-6	13
CNCCCNC(=O)c1ccc(/C=N/O)nc1	?	i	6	0	-69*
CC(=O)OCCCNc1cc(SCc2ccco2)c2nonc2c1[N+](=O)[O-]	-11	i	?	-51*	?
